Test results: PubChem BioAssay AID1986 (Sanford-Burnham Center for Chemical Genomics, 2009)
Where “and” joins values, the source holds several entries; their conditions need not be identical. Identical values can stand only once. Hit rate of the full screen: of about 290,000 compounds, about 890 (0.31%) were called active. Rule as the data show it: active = inhibition mostly above about 52% (no sharp cut-off); inactive = mostly below about 76%. Shown is part of a subset that was picked to be rich in actives.

Experiment: inhibitors of HIV fusion peptide binding, primary screen, biochemical, uHTS, fluorescence dequenching (AID 1986)
Settings: cell-free peptide binding, 30 min, stronger effect = higher value
[1] = measured here: repeat confirmation average inhibition, at 18.6 µM

N#C/C(=C\c1ccc(-c2nc3ccccc3s2)o1)C(N)=O
inhibition (at 20 µM): 2.1% (inactive)

CCC1C/C(=C/c2ccco2)C(=O)/C(=C/c2ccco2)C1 (stereo not given)
inhibition (at 20 µM): 68.9% (inactive) | inhibition [1]: 0.1%

Cc1ccc(C(=O)NN2C(=O)/C(=C/c3cccn3C)SC2=S)cc1
inhibition (at 20 µM): 24.4% (inactive)

Cc1cc(-c2ccccc2)n2ncnc2n1
inhibition (at 20 µM): 0.4% (inactive)

COc1ccc(-c2csc(NC(=O)c3ccccc3NS(=O)(=O)c3ccc(F)c(F)c3)n2)cc1
inhibition (at 20 µM): 65% (active)

CN(c1ccc(C(=O)N2CCCCC2)cc1)S(=O)(=O)c1cccs1
inhibition (at 20 µM): 0.7% (inactive)

O=C(CN1CCN(c2ccccc2F)CC1)c1c[nH]c2ccc(F)cc12
inhibition (at 20 µM): 4% (inactive)

COc1ccccc1/C=C(/C(=O)NCCCn1ccnc1)c1ccccc1
inhibition (at 20 µM): 0.9% (inactive)

CN1C(=S)N(c2cccnc2)C(=O)/C1=C\c1ccc(N(C)C)cc1
inhibition (at 20 µM): 6.7% (inactive)

CCN(CC)c1ccc2cc(C(N)=O)c(=N)oc2c1
inhibition (at 20 µM): 136% (inactive)

Cc1cc(/C=C2\SC(=S)N(Cc3ccco3)C2=O)c(C)n1-c1cccnc1
inhibition (at 20 µM): 53.6% (active) | inhibition [1]: 94.4%

Cc1ccc(Oc2cc([N+](=O)[O-])cc3c2C(=O)Nc2ccccc2O3)cc1
inhibition (at 20 µM): 40.9% (inactive)

CCC(C(=O)OCCOCCN(CC)CC)c1ccccc1 (stereo not given)
inhibition (at 20 µM): -1.7% (inactive)

COC(=O)Cn1c(=NC(=O)c2ccc(S(=O)(=O)N3CCc4ccccc4C3)cc2)sc2cc(OC)ccc21
inhibition (at 20 µM): -1.3% (inactive)

Cc1ccc(C)c(S(=O)(=O)NCCCn2ccnc2)c1
inhibition (at 20 µM): -0.3% (inactive)

O=C(O)CCNc1cc(N2CCN(C(=O)c3ccco3)CC2)c2noc3c2c1C(=O)c1ccccc1-3
inhibition (at 20 µM): 54.7% (active)

CCCN1CC=C2C(C#N)=C(N)C(C#N)(C#N)C(c3cccc(OC)c3OC)C2C1 (stereo not given)
inhibition (at 20 µM): 67.5% (active)

O=C(NC(=S)Nc1ccccc1[N+](=O)[O-])c1ccccc1
inhibition (at 20 µM): -2.2% (inactive)

CCOc1ccc(/C=C2\N=C(c3cccs3)OC2=O)cc1OC
inhibition (at 20 µM): 6.4% (inactive)

Cc1ccc(CNc2ccc3c(c2)OCO3)cc1
inhibition (at 20 µM): 112% (active)

COc1cc(/C=C2\C(=N)N3N=CSC3=NC2=O)ccc1OS(=O)(=O)c1ccccc1
inhibition (at 20 µM): 10% (inactive)

N#Cc1c(NC(=S)NC(=O)c2ccccc2)sc2c1CCN(CCc1ccccc1)C2
inhibition (at 20 µM): 138% (inactive)

Cc1c(C(=O)N2CCCC2)sc(NC(=O)c2cccs2)c1C#N
inhibition (at 20 µM): 3.6% (inactive)

O=C(O)c1cc(-c2ccco2)nc2cc3ccccc3cc12
inhibition (at 20 µM): 35.7% (inactive)

CN(C)/C=c1\sc2c(C#N)cc(C(=O)c3ccc(Br)cc3)n2c1=O
inhibition (at 20 µM): 3.8% (inactive)

CC(C)NC(=O)/C(C#N)=C\c1ccc(N(C)C)o1
inhibition (at 20 µM): 78.6% (active) | inhibition [1]: 59.9%

O=C(CS(=O)(=O)Cc1ccccc1)N1CCN(c2cccc(C(F)(F)F)c2)CC1
inhibition (at 20 µM): 4.6% (inactive)

CC(=O)Nc1c(-c2cc(=O)oc3cc(C)ccc23)oc2ccccc12
inhibition (at 20 µM): -0.7% (inactive)

COCCCn1c(=O)/c(=C\c2ccccc2OC(C)C)s/c1=C(/C#N)C(=O)Nc1ccc(C(=O)O)cc1
inhibition (at 20 µM): 77.3% (active)

N#Cc1c(N)sc(=S)c2c1CCN(Cc1ccccc1)C2
inhibition (at 20 µM): 86.2% (active)

Cc1cc(NC(=S)N(Cc2ccc(Cl)cc2)Cc2ccc(C(=O)O)cc2)ccc1Cl
inhibition (at 20 µM): 53.2% (inactive) | inhibition [1]: 34.6%

O=C1C=C(N2CCCCCC2)C(=O)N1c1ccc(Cl)cc1
inhibition (at 20 µM): -1.8% (inactive)

Cn1cc(/C=C2\SC(=S)N(NC(=O)c3cccc(Cl)c3)C2=O)c2ccccc21
inhibition (at 20 µM): 69.3% (active)

N=C1/C(=C\c2coc3ccc(O)cc3c2=O)C(=O)N=C2SC=CN12
inhibition (at 20 µM): 150% (inactive)

CC(=O)CSc1ccc(-c2nc3cc(C)c(C)cc3[nH]2)cn1
inhibition (at 20 µM): 0.7% (inactive)

COc1cc(/C=C2\SC(=S)N(C(C(=O)O)c3ccccc3)C2=O)ccc1O (stereo not given)
inhibition (at 20 µM): 47.4% (inactive)

O=C(O)C1Nc2c(Cl)cc(Cl)cc2C2C=CCC12 (stereo not given)
inhibition (at 20 µM): 80.1% (active)

Cc1cc(C)n2nc(C(=O)N3CCOCC3)nc2n1
inhibition (at 20 µM): -0.9% (inactive)

O=C(CCN1C(=O)/C(=C\c2ccco2)SC1=S)Nc1ccc(C(=O)O)c(O)c1
inhibition (at 20 µM): 75.4% (active)

COC(=O)c1ccc(N)cc1O
inhibition (at 20 µM): -0.9% (inactive)

COC(=O)CN1C(=S)N(c2ccc(OC)cc2)C(=O)/C1=C/c1ccc(OC)cc1
inhibition (at 20 µM): -1.4% (inactive)

N#C/C(=C\c1ccc(N2CCOCC2)o1)c1nc2ccccc2[nH]1
inhibition (at 20 µM): 48.3% (inactive)

N#C/C(=C/c1ccc(N2CCOCC2)o1)c1nc2ccccc2[nH]1
inhibition (at 20 µM): 52.1% (active)

Cc1cc(-c2ccccc2)nc(SCc2ccc(C(=O)O)o2)n1
inhibition (at 20 µM): 1.6% (inactive)

CC(=O)c1cccc(N(CC(=O)N2CCOCC2)S(C)(=O)=O)c1
inhibition (at 20 µM): -1.8% (inactive)

Cc1ccc(CNS(=O)(=O)c2ccc(F)c(F)c2)n1C
inhibition (at 20 µM): -1.8% (inactive)

N=C1S/C(=C\c2ccco2)C(=O)N1c1nccs1
inhibition (at 20 µM): 51.1% (active)

CCN(CC)c1ccc(-c2nc3cnccc3n2C)cc1
inhibition (at 20 µM): 0.4% (inactive)

COc1ccc(Br)cc1C(=O)Nc1ccc(N2CCCC2)cc1
inhibition (at 20 µM): -1.9% (inactive)

Cc1cc(/C=C2\SC(=S)N(Cc3ccco3)C2=O)c(C)n1-c1ccccc1
inhibition (at 20 µM): 43.7% (inactive)

CC(C)NCc1cc(Br)ccc1OCc1ccccc1
inhibition (at 20 µM): 0.8% (inactive)

CCN(CC)c1ccc2c(c1)oc(=O)c1c(Cl)cc(=O)oc12
inhibition (at 20 µM): 106% (active) | inhibition [1]: 164%

O=C(C[n+]1cccc2ccccc21)c1ccccc1
inhibition (at 20 µM): 11.8% (inactive)

O=C(CSc1nc2scc(-c3ccco3)c2c(=O)n1-c1ccccc1)N1CCOCC1
inhibition (at 20 µM): 4.2% (inactive)

COc1cc(COCC(O)CN2CCOCC2)cc(OC)c1OC (stereo not given)
inhibition (at 20 µM): -2.1% (inactive)

Oc1ccccc1N1CCN(C(=S)NCCc2ccccc2)CC1
inhibition (at 20 µM): 9.4% (inactive)

CCOC(=O)C1Nc2ccc(Br)cc2C2C=CCC12 (stereo not given)
inhibition (at 20 µM): 34.6% (inactive)

CC(=O)Nc1ccc(NS(=O)(=O)c2cc([N+](=O)[O-])ccc2C)cc1
inhibition (at 20 µM): 0.5% (inactive)

CC(C)(C)C1C/C(=C/c2ccco2)C(=O)/C(=C/c2ccco2)C1 (stereo not given)
inhibition (at 20 µM): 61.8% (active)

O=C(O)CCCN1C(=O)/C(=C\c2ccccc2OCc2ccccc2)SC1=S
inhibition (at 20 µM): 63.8% (inactive) | inhibition [1]: 37.2%

O=C(NCc1ccccc1)NC(=O)c1ccc(Cl)cc1
inhibition (at 20 µM): 2.8% (inactive)

Cc1ccc(NC(=O)C2CCN(S(=O)(=O)c3ccc4c(c3)CCCC(=O)N4)CC2)c(Br)c1
inhibition (at 20 µM): 1.8% (inactive)

CN(C)CCN(C(=O)/C=C/c1cccs1)c1nc2ccc(F)cc2s1
inhibition (at 20 µM): -3.5% (inactive)

COC/C=C/C1=CC2=CC(=O)C(C)(OC(=O)c3ccco3)C(=O)C2=CO1 (stereo not given)
inhibition (at 20 µM): 51% (active)

COc1cccc(/C=N/NC(=O)c2oc3nc(-c4ccccc4)cc(-c4ccco4)c3c2N)c1
inhibition (at 20 µM): 54.2% (active) | inhibition [1]: 55.5%

COc1ccc(Cc2noc(-c3ccc(OC)c(OC)c3)n2)cc1OC
inhibition (at 20 µM): 0.9% (inactive)

O=C(O)c1cc(Cl)c(Cl)cc1C(=O)N1CCOCC1
inhibition (at 20 µM): 1.9% (inactive)

COc1cccc(OC)c1C(=O)Oc1ccc2c(c1)O/C(=C\c1ccncc1)C2=O
inhibition (at 20 µM): 3.9% (inactive)

C#CCN1C(=O)S/C(=C\c2ccc(-c3ccc(Cl)c(C(=O)O)c3)o2)C1=O
inhibition (at 20 µM): 18.9% (inactive)

O=C(O)CCCCC1SCC2NC(=O)NC21 (stereo not given)
inhibition (at 20 µM): 0.9% (inactive) and -0.7% (inactive)

Cc1ccc(CN(C(=O)c2ccccc2[N+](=O)[O-])C2CCS(=O)(=O)C2)o1 (stereo not given)
inhibition (at 20 µM): 0.4% (inactive)

CCC(CCC(=O)Nc1cccc(C(=O)O)c1)C(=O)O (stereo not given)
inhibition (at 20 µM): -0.2% (inactive)

Cc1ccc(-c2c(C#N)c(N)n(-c3ccc(C)cc3)c(=O)c2C#N)cc1
inhibition (at 20 µM): 3.9% (inactive)

NC(=S)N/N=C/c1cccc(O)c1O
inhibition (at 20 µM): 3.4% (inactive)

O=C(N/N=C/c1ccccc1C(=O)O)c1cc(-c2ccc3c4c(cccc24)CC3)n[nH]1
inhibition (at 20 µM): 69.6% (active)

COc1ccc(OCC(=O)Nc2ccncc2)cc1
inhibition (at 20 µM): 1.1% (inactive)

O=C(NN=C1C2CC3CC(C2)CC1C3)c1cccc(S(=O)(=O)N2CCOCC2)c1
inhibition (at 20 µM): 2.1% (inactive)

O=C(Nc1ccccc1C(=O)O)c1cccc(N2C(=O)c3ccccc3C2=O)c1
inhibition (at 20 µM): 2.5% (inactive)

CC(C)Cc1nc(S(=O)(=O)c2ccc(Cl)cc2)c(N2CCOCC2)o1
inhibition (at 20 µM): 1.2% (inactive)

CCN(CC)c1ccc2cc(C(N)=O)/c(=N\NC(=O)c3ccncc3)oc2c1
inhibition (at 20 µM): 97.7% (active) | inhibition [1]: 54.3%

Cc1ccc(-n2c3c(cc(C(=O)NC4CCSC4=O)c2=O)C(=O)CCC3)cc1 (stereo not given)
inhibition (at 20 µM): -1.5% (inactive)

Cc1cc(C)c2nc(N3CCC(C(=O)NCCCN4CCCC4=O)CC3)sc2c1
inhibition (at 20 µM): -0.6% (inactive)

CCOC(=O)c1sc(=S)n(C)c1NC(=O)c1cccc(Br)c1
inhibition (at 20 µM): -0.1% (inactive)

O=C1/C(=C\c2ccc(Br)o2)Cc2ccccc21
inhibition (at 20 µM): 21.7% (inactive)

Cc1ccc(/C=N/NC(=O)c2ccccc2OCc2cccc(Br)c2)o1
inhibition (at 20 µM): -2.8% (inactive)

O=C(NCC1CCCO1)Nc1cc(Cl)cc(Cl)c1 (stereo not given)
inhibition (at 20 µM): 0.7% (inactive)

CCOC(=O)CCSc1nc(C(C)(C)C)cc(C(F)(F)F)c1C#N
inhibition (at 20 µM): -0.1% (inactive)
